From PubChem BioAssay AID1159580 (chemical genetic matrix, 2015)
Out of some 5,500 compounds screened, about 2,000 (36%) were called active. Not shown: some 18% with an inconclusive outcome. No stated cut-off is given here; in the data, active means normalized growth mostly below about 0.91 (no sharp cut-off); inconclusive means no clear call, values can overlap the other calls; inactive means mostly above about 0.92. Some of the results follow.

Test: chemical genetic growth profiling, strain panel (AID 1159580);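 further: tested at 20 µM; growth read once vehicle control cultures reached saturation at 30 °C; 1 = growth at the plate median or of vehicle wells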
Details: S. cerevisiae deletion strains, growth OD
[1] = locus YDL101C, strain DUN1, stronger effect = lower value
[2] = locus YDR150W, strain NUM1, stronger effect = lower value
[3] = locus YGR078C, strain PAC10, stronger effect = lower value
[4] = locus YHR030C, strain SLT2, stronger effect = lower value
[5] = locus YPL055C, strain LGE1, stronger effect = lower value

Measured: normalized growth

OC(CSc1ccccc1)CN1CCN(c2ccc(C(F)(F)F)cn2)CC1 (stereo not drawn)
inactive: locus YAL013W, strain DEP1, stronger effect = lower value 1.01 | locus YBR229C, strain ROT2, stronger effect = lower value 1 | [1] 1.01 | [2] 0.87 | [3] 1 | locus YHR087W, strain rtc3, stronger effect = lower value 0.994 | locus YJR043C, strain POL32, stronger effect = lower value 0.991 | locus YJR075W, strain HOC1, stronger effect = lower value 1 | locus YLR058C, strain SHM2 (second series), stronger effect = lower value 1.01 | locus YMR219W, strain ESC1, stronger effect = lower value 1 | locus YMR263W, strain SAP30, stronger effect = lower value 0.966 | locus YMR307W, strain GAS1, stronger effect = lower value 0.698 | locus YNL153C, strain GIM3, stronger effect = lower value 1.03 | locus YNL322C, strain KRE1, stronger effect = lower value 1.01 | [5] 0.898
active: locus YDL134C, strain PPH21, stronger effect = lower value 0.185 | locus YEL061C, strain CIN8, stronger effect = lower value 0.657 | [4] 0.203 | locus YLR039C, strain RIC1, stronger effect = lower value 0.591 | locus YLR085C, strain ARP6, stronger effect = lower value 0.387 | locus YLR262C, strain YPT6, stronger effect = lower value 0.468 | locus YML094W, strain GIM5, stronger effect = lower value 0.686 | locus YNL298W, strain CLA4 (second series), stronger effect = lower value 0.601 | locus YNR030W, strain Alg12, stronger effect = lower value 0.668 | locus YPL241C, strain CIN2, stronger effect = lower value 0.763 | locus YPR135W, strain CTF4, stronger effect = lower value 0.442

OC(CSc1ccccc1)CN1CCN(c2nc(-c3ccccc3)ns2)CC1 (stereo not drawn)
inactive: locus YAR019C, strain CDC15, stronger effect = lower value 0.991 | locus YBL105C, strain PKC1, stronger effect = lower value 0.977 | locus YBR135W, strain CKS1, stronger effect = lower value 0.993 | locus YBR136W, strain MEC1, stronger effect = lower value 0.977 | locus YBR160W, strain CDC28, stronger effect = lower value 0.982 | locus YDL017W, strain CDC7, stronger effect = lower value 0.989 | locus YDL028C, strain MPS1, stronger effect = lower value 0.99 | [1] 0.98 | locus YDL108W, strain KIN28, stronger effect = lower value 0.99 | locus YDL132W, strain cdc53, stronger effect = lower value 0.996 | locus YDL214C, strain PRR2, stronger effect = lower value 0.932 | locus YDR052C, strain DBF4, stronger effect = lower value 0.981 | locus YDR054C, strain cdc34, stronger effect = lower value 0.977 | locus YDR226W, strain ADK1, stronger effect = lower value 0.989 | locus YDR477W, strain SNF1, stronger effect = lower value 0.931 | locus YER123W, strain YCK3, stronger effect = lower value 0.908 | locus YER133W, strain GLC7, stronger effect = lower value 0.941 | locus YFL009W, strain cdc4, stronger effect = lower value 0.987 | locus YFL029C, strain CAK1, stronger effect = lower value 0.983 | locus YFR003C, strain YPI1, stronger effect = lower value 0.989 | locus YFR019W, strain FAB1, stronger effect = lower value 0.93 | locus YFR028C, strain CDC14, stronger effect = lower value 0.984 | locus YGR040W, strain KSS1, stronger effect = lower value 0.915 | locus YGR052W, strain FMP48, stronger effect = lower value 0.993 | locus YGR092W, strain DBF2, stronger effect = lower value 0.935 | [4] 0.941 | locus YHR079C, strain IRE1, stronger effect = lower value 0.962 | locus YHR082C, strain KSP1, stronger effect = lower value 0.983 | locus YHR205W, strain SCH9, stronger effect = lower value 0.921 | locus YIL147C, strain SLN1, stronger effect = lower value 0.987 | locus YJL095W, strain BCK1, stronger effect = lower value 0.947 | locus YJL128C, strain PBS2, stronger effect = lower value 0.945 | locus YJL157C, strain FAR1, stronger effect = lower value 0.915 | locus YJR016C, strain ILV3, stronger effect = lower value 0.982 | locus YJR066W, strain TOR1 (second series), stronger effect = lower value 0.888 | locus YJR066W, strain TOR1, stronger effect = lower value 1.01 | locus YKL048C, strain ELM1, stronger effect = lower value 0.954 | locus YKL067W, strain YNK1, stronger effect = lower value 0.943 | locus YKL101W, strain HSL1, stronger effect = lower value 0.927 | locus YKL193C, strain SDS22, stronger effect = lower value 0.987 | locus YKL203C, strain TOR2, stronger effect = lower value 0.989 | locus YLR133W, strain CKI1, stronger effect = lower value 0.935 | locus YLR403W, strain SFP1, stronger effect = lower value 0.9 | locus YML070W, strain DAK1, stronger effect = lower value 0.9 | locus YMR001C, strain CDC5, stronger effect = lower value 0.983 | locus YMR205C, strain PFK2 (second series), stronger effect = lower value 0.944 | locus YMR277W, strain FCP1, stronger effect = lower value 0.991 | locus YNL006W, strain LST8, stronger effect = lower value 0.997 | locus YNL020C, strain ARK1, stronger effect = lower value 0.935 | locus YNL161W, strain CBK1, stronger effect = lower value 0.98 | locus YNL183C, strain NPR1, stronger effect = lower value 0.972 | locus YNL207W, strain RIO2, stronger effect = lower value 0.987 | locus YNL222W, strain SSU72, stronger effect = lower value 0.991 | locus YNL307C, strain MCK1 (second series), stronger effect = lower value 0.927 | locus YOL078W, strain AVO1, stronger effect = lower value 0.98 | locus YOL136C, strain PFK27, stronger effect = lower value 0.903 | locus YOR061W, strain CKA2, stronger effect = lower value 0.936 | locus YOR119C, strain RIO1, stronger effect = lower value 0.994 | locus YOR231W, strain MKK1, stronger effect = lower value 0.882 | locus YOR329C, strain SCD5, stronger effect = lower value 0.982 | locus YPL031C, strain PHO85, stronger effect = lower value 0.952 | locus YPL153C, strain RAD53, stronger effect = lower value 0.937 | locus YPL204W, strain HRR25, stronger effect = lower value 0.932 | locus YPL209C, strain IPL1, stronger effect = lower value 0.981 | locus YPL256C, strain CLN2, stronger effect = lower value 0.889 | locus YPR025C, strain CCL1, stronger effect = lower value 0.987 | locus YPR106W, strain ISR1, stronger effect = lower value 0.976 | locus YPR111W, strain DBF20, stronger effect = lower value 0.961 | strain NNK1, stronger effect = lower value 0.973 | strain TSCII, stronger effect = lower value 0.984
active: locus YLR113W, strain HOG1, stronger effect = lower value 0.847

COc1ccccc1N1CCN(CC(O)COc2cccc3ccccc23)CC1 (stereo not drawn)
inactive: locus YAL040C, strain CLN3, stronger effect = lower value 0.993 | locus YCL061C, strain MRC1 (second series), stronger effect = lower value 0.992 | [2] 0.998 | locus YDR363W, strain ESC2, stronger effect = lower value 0.965 | locus YER002W, strain NOP16, stronger effect = lower value 1.02 | [3] 0.978 | locus YNL175C, strain NOP13, stronger effect = lower value 1.01 | locus YNL197C, strain WHI3, stronger effect = lower value 1.04 | locus YNL224C, strain SQS1, stronger effect = lower value 0.99 | locus YOR083W, strain WHI5 (second series), stronger effect = lower value 1.02 | [5] 0.976
